TNF death inh: blocks TNF-alpha induced death of Jurkat FADD-/- cells | 220,000 tested, 0.068% active | AID 463075 | Jurkat FADD-/- TNF necroptosis rescue, ATP luminescence, 24 h; 0 = TNF only, 100 = no-TNF cells | activation (protection from cell death), % at 10 µM;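 active means activation, meaning protection from cell death, of at least 50% relative to plate controls; inactive means activation below 50%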;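 further: necroptosis triggered by 40 ng/mL TNF-alpha added together with compound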
L929 necroptosis: blocks zVAD induced death of L929 cells; L929 zVAD necroptosis rescue, ATP luminescence, 24 h; with zVAD 60 µM; viability rescue, % at 10 µM; 220,000 tested, 0.38% active; AID 1377;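 active means activation, scaled between plate controls, above about 75%, limit read from the data; inactive means activation under that limit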
ROMK primary: human ROMK K+ channel modulation, primary screen; P48048; Tet-inducible ROMK, thallium flux fluorescence; actives lie on both sides; B-score at 10 µM; 130,000 tested, 2% active; AID 1918;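 active means signal ratio slope over the read window, or its plate-corrected B-score, at least 3 SD from the plate mean, either direction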;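 further: B-score of the F/F0 ratio slope over 7 to 12 s after thallium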
14-3-3 Bad inh: disrupts binding of bovine 14-3-3 zeta to phospho-Bad peptide. P63103. TR-FRET 14-3-3zeta/Dy647-pBad peptide displacement, 1 h. inhibition, % at 21.7 µM. 220,000 tested, 0.71% active;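 active means inhibition above about 70%, limit read from the data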
Target sequence (P63103 whole entry, looked up): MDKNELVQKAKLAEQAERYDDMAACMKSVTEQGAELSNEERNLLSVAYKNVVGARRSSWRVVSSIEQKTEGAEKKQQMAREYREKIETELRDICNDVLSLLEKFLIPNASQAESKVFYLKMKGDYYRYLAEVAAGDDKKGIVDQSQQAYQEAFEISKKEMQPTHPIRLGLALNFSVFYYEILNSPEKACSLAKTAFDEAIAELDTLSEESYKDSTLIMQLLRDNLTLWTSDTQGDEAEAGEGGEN
Efa HMGR inh: blocks class II HMG-CoA reductase of Enterococcus faecalis; purified E. faecalis HMGR, NADPH absorbance 340 nm kinetic; inhibition, % at 10 µM; 190,000 tested, 0.41% active;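 active means inhibition above a set limit, the median over all tested compounds plus 3 SD, cut at about 9.5% in these data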;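 further: enzyme runs in reverse so mevalonate oxidation gives rising NADPH absorbance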
Calpain2 inh: blocks pig calpain II enzyme activity; purified calpain II, fluorogenic peptide substrate, 30 min; inhibition, % at 16 µM; 220,000 tested, 0.37% active;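 active means inhibition above about 50%, limit read from the data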
Hits are given with their value; 0 = inactive; - = no result given; [ ] = remark or other dose. Rows were chosen to be rich in hits. Some 3% of all compounds tested hit in one or more screens of this group.

SMILES	TNF death inh	L929 necroptosis	ROMK primary	14-3-3 Bad inh	Efa HMGR inh	Calpain2 inh
Cc1ccc2nc(/C(C#N)=C\c3ccc(N4CCCCC4)c([N+](=O)[O-])c3)[nH]c2c1	0	0	0	87[fluorescence artefact?]	0	0
CC1CCN(S(=O)(=O)c2ccc3ncn(CC(=O)N4CCN(C)CC4)c(=O)c3c2)CC1	0	0	0	0	0	0
COC(=O)c1sc(S(=O)(=O)N2CCC(C(=O)O)CC2)c(C(=O)OC)c1C	0	83	0	0	0	0
CCN(CCCNC(=O)CCc1nc(-c2ccc(OC)cc2)no1)c1cccc(C)c1	0	0	0	0	0	0
O=c1[nH]ncc2c3ccccc3n(Cc3ccc(F)cc3)c12	0	0	0	0	0	0
CCN(CC)C(=O)CSc1nnc(CNc2ccc(F)cc2)n1-c1ccccc1	0	0	-	0	0	0
COC(=O)c1cc(NC2c3ncccc3C(=O)N2Cc2ccccc2)cc(C(=O)OC)c1 (centres undefined)	0	0	0	0	0	0
O=C(Nc1cccc(C(F)(F)F)c1)c1cccnc1N1CCN(c2ccccc2)CC1	0	0	-	88[fluorescence artefact?]	0	0
COc1ccc(CC(=O)Nc2cccc(/C(C)=N/NC(=O)c3cccc([N+](=O)[O-])c3)c2)cc1	0	0	-	0	0	0
COc1ccc(OC)c(NS(=O)(=O)Cc2ccccc2)c1	0	0	-	87[fluorescence artefact?]	0	0
COc1cc(CN(C(=S)NCC(=O)NC2CCCC2)C2CCCC2)cc(OC)c1OC	0	0	0	0	0	0
CC(=O)n1cc(N(C(=O)CCl)c2ccc([N+](=O)[O-])cc2)c2ccccc21	0	0	-	0	-	0
O=C(Nc1cccc(NC(=O)c2ccc(Br)o2)n1)c1ccc(Br)o1	0	0	-	75.0	0	0
NS(=O)(=O)c1ccc(CCNCc2cc(Br)ccc2OCc2ccccc2F)cc1	0	0	0	0	0	53
CCN(CC)CCN(C)Cc1ccc(Br)cc1	0	0	0	76	0	0
C/C(=N/NC(=O)COc1cc(C)ccc1C(C)C)C(=O)O	0	0	0	0	0	0
COc1ccc(/C=N/Nc2nc(-c3cccnc3)nc3ccccc23)c(OC)c1	0	0	0	70	-	0
Cc1ccc(C(Sc2ccccc2)C(Cn2cncn2)C(=O)c2ccccc2)cc1 (centres undefined)	0	0	-	0	0	0
O=C(/C=C/c1ccc(N2CCC(c3ccccc3)=N2)cc1)c1ccccc1	0	0	-4.4	0	0	0
COc1ccc(NC(=S)N/N=C/c2cccn2Cc2ccc(F)cc2Cl)cc1	0	0	1.3	0	0	0
COc1cccc(/C=c2/s/c(=C(\C#N)C(=O)N3CCOCC3)n(-c3ccccc3)c2=O)c1	0	0	-	76[fluorescence artefact?]	0	0
CCOc1cccc2cc(-c3nnc(NCc4ccc5c(c4)OCO5)s3)c(=O)oc12	0	0	-	83[fluorescence artefact?]	0	0
COc1cc(OC)cc(-c2cc(NC(C)=O)n[nH]2)c1	0	0	-	0	0	0
Cc1ccc([N+](=O)[O-])cc1N/C=C1\CCCCC1=O	0	0	0	0	0	0
Cc1ccc(NC(=O)COc2cccc(/C=C3\SC(=S)N(CCC(=O)O)C3=O)c2)cc1Cl	0	0	-	0	-	76
SMILES	TNF death inh	L929 necroptosis	ROMK primary	14-3-3 Bad inh	Efa HMGR inh	Calpain2 inh
CCCCCOC(=O)NC1CCS(=O)(=O)C1 (centres undefined)	0	0	0	0	0	0
O=C(O)/C=C/C(=O)OC1CC2CCC1C2 (centres undefined)	0	0	0	0	-	0
COc1ccc(C)cc1NC(=O)c1ccc([N+](=O)[O-])cc1[N+](=O)[O-]	0	0	0	0	0	0
O=C(Nc1ccccc1)Nc1ccc(C(=O)N2CCCC2)cc1	0	0	0	0	9.6	0
CCCCNC(=O)CC1NCCNC1=O (centres undefined)	0	0	0	0	0	0
Cc1ccc(NC(=O)/C(CN(C)C)=N\O)cc1	0	0	0	93[fluorescence artefact?]	0	0
COc1ccc(CCNc2nc(=S)[nH]c3cc(OC)c(OC)cc23)cc1OC	0	82	0	0	0	0
CC(=O)NCC(=O)OCC(=O)c1ccc(Cl)cc1	0	0	0	0	0	0
COc1cccc(OC)c1OCCN(C)C	0	0	0	86	0	0
Cn1ccnc1SCC(=O)Nc1nc2c(F)c(F)c(F)cc2s1	0	0	0	0	0	0
